Source: PubChem BioAssay
Active and inactive are the calls of the source.

How the values were obtained:
[1] = small molecules captured by biotinylated probe aFSTL3 – biochemical, small-molecule microarray, fluorescence 635/667, stem cell growth factor project, primary screen (AID 1064); conditions: higher = more signal;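 note: measures binding of the biotinylated anti-FSTL3 antibody to printed compounds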
[2] = binders from COS7 lysate, DM2A8 probe, primary screen, torsin A project, cell lysate, small-molecule microarray, fluorescence 635/667 (AID 1065); conditions: higher = more signal, COS7 lysate expressing mutant human TOR1A
[3] = small molecules captured by biotinylated probe aFGF2 – biochemical, small-molecule microarray, fluorescence 635/667, stem cell growth factor project, primary screen (AID 1067); conditions: higher = more signal;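 note: measures binding of biotinylated aFGF2 protein to printed compounds on slides; z-score merges feature fluorescence and signal-to-noise across triplicate slides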
[4] = small molecules captured by biotinylated probe aFGF10 – biochemical, small-molecule microarray, fluorescence 635/667, stem cell growth factor project, primary screen (AID 1071); conditions: higher = more signal;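 note: score merges 667 nm spot intensity and signal to noise from triplicate slides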
[5] = molecular target: Neurogenic locus notch homolog protein 2 (Homo sapiens) (UniProt Q04721); assay: small molecules binding Notch2 protein – biochemical, small-molecule microarray, 635 nm fluorescence, stem cell growth factors, primary screen (AID 1073); conditions: higher = more signal
[6] = molecular target: Pro-neuregulin-1, membrane-bound isoform (Homo sapiens) (UniProt Q02297); assay: small molecules binding neuregulin-1 protein – biochemical, small-molecule microarray, fluorescence 635/667, psychiatric disease protein project, primary screen (AID 1075); conditions: NRG1 binding, 635 nm fluorescence, higher = more signal;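 note: score combines 667 nm spot fluorescence with signal to noise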
Sequence of Pro-neuregulin-1, membrane-bound isoform (Homo sapiens) (Q02297 whole entry, looked up, the tested form may be a part, canonical isoform): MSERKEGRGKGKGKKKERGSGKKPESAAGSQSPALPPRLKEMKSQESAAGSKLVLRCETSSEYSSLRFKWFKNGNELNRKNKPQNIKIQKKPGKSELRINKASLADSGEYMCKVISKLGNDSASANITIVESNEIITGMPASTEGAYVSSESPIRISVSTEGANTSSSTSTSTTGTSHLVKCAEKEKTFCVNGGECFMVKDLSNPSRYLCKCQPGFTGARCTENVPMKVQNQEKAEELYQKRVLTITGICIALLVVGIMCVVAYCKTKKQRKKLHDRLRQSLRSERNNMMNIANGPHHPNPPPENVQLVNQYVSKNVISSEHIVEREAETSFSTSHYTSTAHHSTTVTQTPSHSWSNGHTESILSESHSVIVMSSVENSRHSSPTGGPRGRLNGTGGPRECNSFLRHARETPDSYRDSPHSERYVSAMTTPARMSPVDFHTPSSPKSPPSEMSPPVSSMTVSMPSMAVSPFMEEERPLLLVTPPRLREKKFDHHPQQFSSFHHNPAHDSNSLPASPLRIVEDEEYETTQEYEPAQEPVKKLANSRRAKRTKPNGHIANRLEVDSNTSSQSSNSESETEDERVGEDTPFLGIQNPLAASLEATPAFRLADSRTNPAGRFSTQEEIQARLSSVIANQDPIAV

[7] = system: Neuregulin-1 EGF-like domain; assay: small molecules binding NRG1 EGF domain – biochemical, small-molecule microarray, 635 nm fluorescence, primary screen (AID 1081); conditions: higher = more signal;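 note: binding of the protein to compounds printed on small-molecule microarray slides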
[8] = FRG1 expression reporter modulators in myotubes – cell-based, C2C12 myotubes, firefly/Renilla luciferase, luminescence, FRG1 inhibition for FSHD, primary screen (AID 1084); conditions: FRG1 promoter luciferase, higher = more signal, called active from +8 up or from −8 down
[9] = small molecules captured by biotinylated probe aFST – biochemical, small-molecule microarray, fluorescence 635/667, stem cell growth factor project, primary screen (AID 1086); conditions: higher = more signal;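 note: score merges 667 nm fluorescence with signal-to-noise of each printed compound spot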
[10] = binders of probe aHhip on microarray, primary screen, stem cell growth factor project, biochemical, small-molecule microarray, fluorescence 635/667 (AID 1087); conditions: higher = more signal;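 note: score merges spot fluorescence at 667nm with spot signal to noise ratio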
[11] = system: PRMT1 (protein arginine N-methyltransferase 1); assay: small molecules binding arginine methyltransferase PRMT1 – biochemical, small-molecule microarray, 635 nm fluorescence, primary screen (AID 1088); conditions: higher = more signal;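 note: binding of Prmt1 protein to compounds spotted on small-molecule microarray slides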
[12] = growth effects on S. cerevisiae YJM789 – YJM789 clinical isolate, OD600, 24 h, basal, primary screen (AID 1089); conditions: higher = more signal, called active from +8 up or from −8 down;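 note: growth of clinical yeast isolate S. cerevisiae YJM 789 seeded 1000 cells per well; test concentration not given here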
[13] = S. pombe growth modifiers, basal conditions – strain 972, OD600, 24 h, no modulator, primary screen (AID 1090);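 note: basal condition with compound alone and no growth modifier present; test concentration not given here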; conditions: S. pombe 972 growth, higher = more signal, called active from +8 up or from −8 down
[14] = budding yeast growth modifiers under rapamycin – strain BY4716, OD600, 96 h, primary screen (AID 1091); note: test concentration not given here; conditions: S. cerevisiae BY4716 + rapamycin, higher = more signal, called active from +8 up or from −8 down
[15] = molecular target: Torsin-1A-interacting protein 2 (Homo sapiens) (UniProt Q8NFQ8); assay: small molecules binding lysate-expressed LULL1 – cell lysate, human LULL1 lysate, 635/667 nm fluorescence, primary screen (AID 1092); conditions: small-molecule microarray, hLULL1 lysate binding, 635 nm fluorescence; higher = more signal;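 note: probe is lysate of COS7 cells overexpressing human LULL1; score merges per-feature 667 nm fluorescence with signal-to-noise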
Sequence of Torsin-1A-interacting protein 2 (Homo sapiens) (Q8NFQ8 whole entry, looked up): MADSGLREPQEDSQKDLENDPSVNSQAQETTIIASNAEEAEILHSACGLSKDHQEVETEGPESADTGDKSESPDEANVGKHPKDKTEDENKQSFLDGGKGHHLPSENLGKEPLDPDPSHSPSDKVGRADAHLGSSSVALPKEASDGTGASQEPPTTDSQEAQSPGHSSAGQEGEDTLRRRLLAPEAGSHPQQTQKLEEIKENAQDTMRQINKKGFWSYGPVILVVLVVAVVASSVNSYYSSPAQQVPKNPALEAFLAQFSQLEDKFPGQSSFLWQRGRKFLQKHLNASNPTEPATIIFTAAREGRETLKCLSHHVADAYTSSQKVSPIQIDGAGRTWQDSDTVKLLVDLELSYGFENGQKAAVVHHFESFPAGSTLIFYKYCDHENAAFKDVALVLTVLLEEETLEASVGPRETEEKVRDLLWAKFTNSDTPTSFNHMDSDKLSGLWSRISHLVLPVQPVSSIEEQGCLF

[16] = optical density change of DRC41 E. coli – strain DRC41, OD650, 24 h, E. coli filamentation project, primary screen (AID 1093);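 note: MC1000 strain lacking acrAB efflux and sulA so SOS filamentation is blocked; test concentration not given here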; conditions: E. coli DRC41 growth, higher = more signal, called active from +8 up or from −8 down
[17] = probe aLefty2 binding to arrayed compounds – biochemical, biotinylated probe, 635/667 nm fluorescence, primary screen (AID 1094); conditions: small-molecule microarray, higher = more signal;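 note: score merges spot fluorescence near 667 nm with spot signal-to-noise ratio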
[18] = system: Noggin (protein binding on small-molecule microarray); assay: small molecules binding Noggin protein – biochemical, 635/667 nm fluorescence, primary screen (AID 1095); conditions: 635 nm fluorescence, higher = more signal;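 note: score merges 667 nm feature fluorescence with signal to noise over triplicate slides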
[19] = molecular target: Neurogenic locus notch homolog protein 3 (Homo sapiens) (UniProt Q9UM47); assay: small molecules binding NOTCH3 protein – biochemical, 635/667 nm fluorescence, primary screen (AID 1096); conditions: small-molecule microarray, 635 nm fluorescence, higher = more signal
Sequence of Neurogenic locus notch homolog protein 3 (Homo sapiens) (Q9UM47 whole entry, looked up): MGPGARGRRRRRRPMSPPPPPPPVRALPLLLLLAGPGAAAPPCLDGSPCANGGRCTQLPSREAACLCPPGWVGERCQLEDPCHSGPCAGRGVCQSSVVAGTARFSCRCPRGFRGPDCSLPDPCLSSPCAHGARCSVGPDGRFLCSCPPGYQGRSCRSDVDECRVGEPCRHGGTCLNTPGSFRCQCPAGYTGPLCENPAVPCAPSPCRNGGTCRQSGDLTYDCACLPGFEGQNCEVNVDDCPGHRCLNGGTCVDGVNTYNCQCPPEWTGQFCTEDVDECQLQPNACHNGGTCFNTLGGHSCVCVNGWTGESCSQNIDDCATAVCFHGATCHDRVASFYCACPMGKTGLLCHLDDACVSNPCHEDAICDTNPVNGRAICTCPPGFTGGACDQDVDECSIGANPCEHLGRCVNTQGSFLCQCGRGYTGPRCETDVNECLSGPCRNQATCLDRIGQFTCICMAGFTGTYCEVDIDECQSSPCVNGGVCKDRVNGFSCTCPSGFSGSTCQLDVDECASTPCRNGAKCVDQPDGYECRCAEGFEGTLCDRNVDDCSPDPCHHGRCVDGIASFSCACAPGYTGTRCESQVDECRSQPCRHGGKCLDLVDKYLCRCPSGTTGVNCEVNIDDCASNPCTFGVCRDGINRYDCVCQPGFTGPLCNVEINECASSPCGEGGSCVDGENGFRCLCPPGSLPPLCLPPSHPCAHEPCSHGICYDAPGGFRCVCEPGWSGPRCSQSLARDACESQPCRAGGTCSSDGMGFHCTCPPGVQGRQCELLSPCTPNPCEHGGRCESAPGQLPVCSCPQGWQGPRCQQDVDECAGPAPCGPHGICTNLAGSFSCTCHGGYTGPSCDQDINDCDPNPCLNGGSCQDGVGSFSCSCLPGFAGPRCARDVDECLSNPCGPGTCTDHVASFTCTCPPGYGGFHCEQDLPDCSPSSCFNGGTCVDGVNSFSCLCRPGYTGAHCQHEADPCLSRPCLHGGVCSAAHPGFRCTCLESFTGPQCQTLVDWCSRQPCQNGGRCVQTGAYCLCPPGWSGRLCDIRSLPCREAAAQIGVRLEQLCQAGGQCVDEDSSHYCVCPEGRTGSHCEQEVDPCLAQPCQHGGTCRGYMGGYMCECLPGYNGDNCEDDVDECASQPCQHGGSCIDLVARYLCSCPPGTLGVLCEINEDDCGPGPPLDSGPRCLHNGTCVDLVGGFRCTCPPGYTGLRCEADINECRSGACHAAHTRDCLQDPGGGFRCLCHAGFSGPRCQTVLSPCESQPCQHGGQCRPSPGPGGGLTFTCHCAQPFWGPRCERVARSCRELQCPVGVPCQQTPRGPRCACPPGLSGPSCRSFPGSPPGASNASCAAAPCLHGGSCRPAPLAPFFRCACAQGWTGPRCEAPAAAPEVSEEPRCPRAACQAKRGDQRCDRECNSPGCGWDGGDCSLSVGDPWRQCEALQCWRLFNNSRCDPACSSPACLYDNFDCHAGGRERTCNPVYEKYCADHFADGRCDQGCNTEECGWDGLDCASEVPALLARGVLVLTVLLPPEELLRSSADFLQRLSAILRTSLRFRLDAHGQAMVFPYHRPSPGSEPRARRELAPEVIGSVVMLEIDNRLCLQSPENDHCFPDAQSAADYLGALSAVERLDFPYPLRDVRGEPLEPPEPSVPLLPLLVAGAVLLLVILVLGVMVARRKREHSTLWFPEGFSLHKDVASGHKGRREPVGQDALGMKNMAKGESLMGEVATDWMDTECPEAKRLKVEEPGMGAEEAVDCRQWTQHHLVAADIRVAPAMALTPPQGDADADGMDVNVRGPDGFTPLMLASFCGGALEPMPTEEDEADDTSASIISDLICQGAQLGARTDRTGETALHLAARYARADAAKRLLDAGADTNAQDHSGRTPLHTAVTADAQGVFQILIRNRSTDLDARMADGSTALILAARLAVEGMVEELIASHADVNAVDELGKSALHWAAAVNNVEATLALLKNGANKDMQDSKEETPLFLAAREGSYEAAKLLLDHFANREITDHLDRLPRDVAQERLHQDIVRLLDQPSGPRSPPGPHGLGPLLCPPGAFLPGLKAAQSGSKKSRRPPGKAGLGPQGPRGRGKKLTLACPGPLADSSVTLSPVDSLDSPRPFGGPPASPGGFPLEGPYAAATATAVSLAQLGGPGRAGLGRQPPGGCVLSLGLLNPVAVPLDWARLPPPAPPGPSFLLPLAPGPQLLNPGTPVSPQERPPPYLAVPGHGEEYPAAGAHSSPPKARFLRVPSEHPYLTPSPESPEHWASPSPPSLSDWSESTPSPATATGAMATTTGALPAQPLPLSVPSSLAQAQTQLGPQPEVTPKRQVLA

[20] = probe aEGFR binding to arrayed compounds – biochemical, biotinylated probe, 635/667 nm fluorescence, primary screen (AID 1097); conditions: small-molecule microarray, higher = more signal;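 note: probe is a biotinylated anti-EGFR antibody binding compounds printed on slides; score combines fluorescence near 667 nm and signal to noise of each spot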

COc1ccc([Si](C)(C)[C@H]2[C@H](CC(=O)N3Cc4ccccc4C[C@H]3CO)O[C@@]3(C(=O)N(c4ccccc4)c4ccccc43)[C@@H]2C)cc1
composite z-score [1]: 0.0545 | composite z-score [2]: 1.37 | composite z-score [3]: 0.0568 | composite z-score [4]: 0.748 | composite z-score [5]: 0.584 | composite z-score [6]: 1.16 | composite z-score [7]: 1.16 | z-score [8]: -2.31 (inactive) | composite z-score [9]: 0.381 | composite z-score [10]: 0.21 | composite z-score [11]: 1.53 | z-score [12]: -2.39 (inactive) | z-score [13]: -1.61 (inactive) | z-score [14]: -0.776 (inactive) | composite z-score [15]: 1.47 | z-score [16]: 1.65 (inactive) | composite z-score [17]: -0.0088 | composite z-score [18]: 1.85 | composite z-score [19]: 1.09 | composite z-score [20]: 0.0059

CC=CC(O)C1C=CC2C(=O)NC(=O)C2N1Nc1ccc(Cl)cc1Cl (stereo not given)
composite z-score [1]: 0.389 | composite z-score [2]: 0.453 | composite z-score [3]: -0.0074 | composite z-score [4]: 0.647 | composite z-score [5]: 0.662 | composite z-score [6]: 1.01 | composite z-score [7]: 0.669 | z-score [8]: 0.035 (inactive) | composite z-score [9]: 0.114 | composite z-score [10]: -0.0645 | composite z-score [11]: -0.193 | z-score [12]: -6.04 (inactive) | z-score [13]: -2 (inactive) | z-score [14]: 0.624 (inactive) | composite z-score [15]: 2.28 | z-score [16]: -1.13 (inactive) | composite z-score [17]: 0.0598 | composite z-score [18]: -0.376 | composite z-score [19]: 0.0204 | composite z-score [20]: -0.148

C=CC1c2cc(O)c(OC)cc2CCN1C (stereo not given)
composite z-score [1]: 0.0043 | composite z-score [2]: -0.231 | composite z-score [3]: -0.103 | composite z-score [4]: 0.275 | composite z-score [5]: -0.208 | composite z-score [6]: 0.0582 | composite z-score [7]: 1.06 | z-score [8]: -0.201 (inactive) | composite z-score [9]: 0.0531 | composite z-score [10]: 0.0373 | composite z-score [11]: -0.648 | z-score [12]: -0.763 (inactive) | z-score [13]: -0.819 (inactive) | z-score [14]: 0.0904 (inactive) | composite z-score [15]: 0.134 | z-score [16]: -0.223 (inactive) | composite z-score [17]: 0.0112 | composite z-score [18]: -0.542 | composite z-score [19]: -0.821 | composite z-score [20]: -0.135

CN(C)CCCC[C@@H]1NC(=O)[C@@H]2C[C@H](C(=O)NCCCCCCNC(=O)CS)[C@H](c3ccc(O)cc3)N2C1=O
composite z-score [1]: -0.195 | composite z-score [2]: 0.991 | composite z-score [3]: -0.0959 | composite z-score [4]: 0.204 | composite z-score [5]: 0.262 | composite z-score [6]: 0.133 | composite z-score [7]: 0.975 | z-score [8]: 0.133 (inactive) | composite z-score [9]: -0.114 | composite z-score [10]: -0.0645 | composite z-score [11]: 1.33 | z-score [12]: -0.378 (inactive) | z-score [13]: -0.472 (inactive) | z-score [14]: 0.0236 (inactive) | composite z-score [15]: 2.79 | z-score [16]: -0.744 (inactive) | composite z-score [17]: -0.269 | composite z-score [18]: 1.13 | composite z-score [19]: 0.65 | composite z-score [20]: 0.123

CC(C)[Si](C#CCCc1ccccc1)(O[C@H](c1ccccc1)c1cn(Cc2ccccc2)nn1)C(C)C
composite z-score [1]: -0.454 | composite z-score [2]: -0.137 | composite z-score [3]: -0.116 | composite z-score [4]: 0.529 | composite z-score [5]: 0.186 | composite z-score [6]: 0.215 | composite z-score [7]: 1.12 | z-score [8]: 0.0497 (inactive) | composite z-score [9]: 0.584 | composite z-score [10]: 0.0401 | composite z-score [11]: 1.25 | z-score [12]: -1.17 (inactive) | z-score [13]: -12.3 (active) | z-score [14]: -0.778 (inactive) | composite z-score [15]: 0.958 | z-score [16]: 0.791 (inactive) | composite z-score [17]: -0.0095 | composite z-score [18]: 0.797 | composite z-score [19]: 1.13 | composite z-score [20]: 0.0276

C=CCC(OC(C)=O)[C@@H]1[C@@H](N(Cc2cc3ccccc3o2)C(=O)Cc2ccc(OC)cc2)c2cc(OCCCO)ccc2N1C(=O)c1ccc2ccccc2n1 (stereo not given in full)
composite z-score [1]: -0.0558 | composite z-score [2]: -0.24 | composite z-score [3]: 0.0372 | composite z-score [4]: 0.176 | composite z-score [5]: 0.0554 | composite z-score [6]: -0.251 | composite z-score [7]: -0.0159 | z-score [8]: 0.544 (inactive) | composite z-score [9]: 0.271 | composite z-score [10]: 0.12 | composite z-score [11]: 0.404 | z-score [12]: -0.256 (inactive) | z-score [13]: -0.844 (inactive) | z-score [14]: 0.292 (inactive) | composite z-score [15]: 0.295 | z-score [16]: 1.03 (inactive) | composite z-score [17]: 0.0478 | composite z-score [18]: 0.356 | composite z-score [19]: 0.0707 | composite z-score [20]: 0.0453

COc1ccc(C(O)C2C=CC3C(=O)NC(=O)C3N2Nc2ccc(Cl)cc2Cl)c2ccccc12 (stereo not given)
composite z-score [1]: 0.877 | composite z-score [2]: 0.433 | composite z-score [3]: -0.106 | composite z-score [4]: 0.273 | composite z-score [5]: 1.02 | composite z-score [6]: 0.999 | composite z-score [7]: 1.04 | z-score [8]: -0.0308 (inactive) | composite z-score [9]: 0.951 | composite z-score [10]: -0.216 | composite z-score [11]: 1.01 | z-score [12]: -10.5 (active) | z-score [13]: -2.63 (inactive) | z-score [14]: 0.126 (inactive) | composite z-score [15]: 2.98 | z-score [16]: -0.708 (inactive) | composite z-score [17]: -0.279 | composite z-score [18]: -0.494 | composite z-score [19]: 1.05 | composite z-score [20]: -0.176

COC(=O)[C@@]1(Cc2ccc(OC)cc2)[C@H]2c3cc(C(=O)N4CCCC4)n(Cc4ccc(Cl)c(C(F)(F)F)c4)c3C[C@H]2CN1C(=O)c1ccccc1
composite z-score [1]: 0.608 | composite z-score [2]: 0.673 | composite z-score [3]: 0.243 | composite z-score [4]: 0.437 | composite z-score [5]: 1.64 | composite z-score [6]: 2 | composite z-score [7]: 0.605 | z-score [8]: -2.87 (inactive) | composite z-score [9]: 1.53 | composite z-score [10]: 0.132 | composite z-score [11]: 1 | z-score [12]: -1.21 (inactive) | z-score [13]: 1.37 (inactive) | z-score [14]: 0.509 (inactive) | composite z-score [15]: 3.59 | z-score [16]: -0.304 (inactive) | composite z-score [17]: 0.711 | composite z-score [18]: -0.109 | composite z-score [19]: 1.03 | composite z-score [20]: 0.0788

O=C1c2ccccc2[C@@]2(Cc3ccccc3N(Cc3ccccc3)C2=O)[C@H](c2ccc(CO)cc2)N1Cc1ccccc1Cl
composite z-score [1]: 0.209 | composite z-score [2]: -0.337 | composite z-score [3]: -0.0934 | composite z-score [4]: -0.127 | composite z-score [5]: -1.04 | composite z-score [6]: -0.579 | composite z-score [7]: -1.13 | z-score [8]: 1.13 (inactive) | composite z-score [9]: -0.164 | composite z-score [10]: -0.0541 | composite z-score [11]: 0.11 | z-score [12]: -0.251 (inactive) | z-score [13]: -0.602 (inactive) | z-score [14]: -2.35 (inactive) | composite z-score [15]: -0.394 | z-score [16]: -0.499 (inactive) | composite z-score [17]: -0.0812 | composite z-score [18]: -0.109 | composite z-score [19]: -0.149 | composite z-score [20]: -0.146

[N-]=[N+]=Nc1ccccc1[C@@H]1OC(c2ccc(OCCCO)cc2)=N[C@]1(CCS(=O)(=O)c1ccccc1)C(=O)NCC(O)CO (stereo not given in full)
composite z-score [1]: 0.158 | composite z-score [2]: 0.372 | composite z-score [3]: -0.0125 | composite z-score [4]: 0.0835 | composite z-score [5]: 0.209 | composite z-score [6]: 1.05 | composite z-score [7]: 1.21 | z-score [8]: -0.463 (inactive) | composite z-score [9]: 0.283 | composite z-score [10]: 0.0401 | composite z-score [11]: 0.856 | z-score [12]: 0.678 (inactive) | z-score [13]: 0.636 (inactive) | z-score [14]: 0.347 (inactive) | composite z-score [15]: 3.1 | z-score [16]: 0.679 (inactive) | composite z-score [17]: -0.116 | composite z-score [18]: 0.351 | composite z-score [19]: 0.0354 | composite z-score [20]: -0.147
